Assay outcomes: PubChem BioAssay, National Center for Advancing Translational Sciences (NCATS)
The list is not random: actives were taken first. Their share in the collection is about 11%.
PLK1 PBD block: blocks phosphopeptide binding to human PLK1 polo-box domain. P53350. Plk1 PBD binding of FITC phosphopeptide, fluorescence polarization. Potency, µM, actives largely listed as inhibitors. 360,000 tested, 2.8% active. AID 720504; also: series mostly up to about 57 µM; nearly all actives have a fitted effect of over 65% in size
HP1b binding inh: inhibitors of HP1-beta chromodomain binding to methylated histone tails | P83916 | AlphaScreen HP1-beta / biotin-H3K9me3 peptide binding | Potency, µM (highest dose often 114 µM), hits mostly inhibitors | 390,000 tested, 0.56% active; also: nearly all actives have a fitted effect of over 70% in size
Target sequence (P83916 whole entry, looked up): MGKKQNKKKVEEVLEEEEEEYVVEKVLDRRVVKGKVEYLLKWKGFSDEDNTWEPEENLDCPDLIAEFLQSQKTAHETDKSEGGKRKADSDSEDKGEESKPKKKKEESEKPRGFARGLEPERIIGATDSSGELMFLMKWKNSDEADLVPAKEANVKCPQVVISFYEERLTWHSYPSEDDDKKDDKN
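Compound inhibition of the preformed complex between 50 nM HP1-beta and 50 nM biotinylated H3K9me3 peptide was read by AlphaScreen. Buffer was PBS pH 7.4 with 0.01% Tween-20. Incubations ran 30 min at room temperature, with 10 ug/mL donor/acceptor beads.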
BAZ2B inh: BAZ2B (human) inhibition. Q9UIF8. AlphaScreen BAZ2B-H3K14Ac peptide displacement. 360,000 tested, 4.4% active. Potency, µM (series often up to 114 µM), actives largely listed as inhibitors; also: nearly all actives have a fitted effect of over 60% in size
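Compounds, titrated to a top concentration of 110 uM, were incubated 30 min at room temperature with preformed BAZ2B/acetyl-K14 H3 peptide complex (50 nM each). Proximity signal was measured by AlphaScreen after 20 min with beads.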
G9a block: G9a (human) methyltransferase inhibition | G9a H3K9 monomethylation, AlphaScreen, 2 h | 350,000 tested, 8.8% active | Potency, µM (top dose mostly 102 µM), usual class: inhibitors; also: nearly all actives have a fitted effect of over 75% in size
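AlphaScreen read-out: biotin-H3K9 peptide (500 nM) methylation by 20 nM enzyme with 20 uM SAM, 2 h at room temperature after 15 min compound preincubation; anti-monomethyl H3K9 antibody plus donor/acceptor beads, 10 min dark.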
VDR inh: blocks the human vitamin D receptor. P11473. VDR-SRC2-3 peptide fluorescence polarization, 2 h. Potency, µM, usual class: inhibitors. 400,000 tested, 0.93% active
Target sequence (P11473 whole entry, looked up): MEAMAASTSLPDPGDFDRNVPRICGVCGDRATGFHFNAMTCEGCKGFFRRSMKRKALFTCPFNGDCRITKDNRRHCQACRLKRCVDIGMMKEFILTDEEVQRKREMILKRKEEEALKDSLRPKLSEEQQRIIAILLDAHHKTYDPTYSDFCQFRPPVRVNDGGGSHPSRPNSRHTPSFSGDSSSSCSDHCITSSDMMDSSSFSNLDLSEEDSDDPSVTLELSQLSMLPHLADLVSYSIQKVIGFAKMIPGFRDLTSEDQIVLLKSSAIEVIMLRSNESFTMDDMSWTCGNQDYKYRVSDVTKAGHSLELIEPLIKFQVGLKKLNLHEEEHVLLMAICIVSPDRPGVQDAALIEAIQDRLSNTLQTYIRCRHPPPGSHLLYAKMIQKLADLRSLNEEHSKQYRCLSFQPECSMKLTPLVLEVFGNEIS
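Inhibition of the VDR/SRC2-3 peptide interaction is quantified by fluorescence polarization. Compounds (23 nl, pintool) incubate with the reagents for 2 hours at ambient room temperature.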
JMJD2A Tudor inh: blocks the human JMJD2A Tudor domain. O75164. AlphaScreen JMJD2A-Tudor / H3K4me3 peptide binding. Potency, µM (doses to about 114 µM), hits mostly inhibitors. 390,000 tested, 4.4% active. AID 504339; also: nearly all actives have a fitted effect of over 50% in size
Large screens that a line does not name were inactive. Calls follow the shape of the dose curve; as a rule, active = well fitted curve in the direction sought with a large enough effect; inconclusive = small, poorly fitted or top-dose-only effect, or another doubt; inactive = no such curve, though single readings can be large; an effect the other way counts as inactive or inconclusive.

CC(C)(C)c1nc2cc(Cl)c([N+](=O)[O-])cc2o1	PLK1 PBD block 27µM, HP1b binding inh inconclusive, VDR inh 79µM, JMJD2A Tudor inh inconclusive
Cc1ccc(NNC(=O)C(O)(c2cccc(C(F)(F)F)c2)c2cccc(C(F)(F)F)c2)cc1	G9a block 31.6µM
COc1cccc(N2CCN(CC(=O)N3CCN(S(=O)(=O)c4ccc(Cl)cc4)CC3)CC2)c1	G9a block inconclusive
C(=C1/CCCC2=C1Nc1ncnn1C2c1ccccc1)/c1ccccc1 (stereo not drawn)	G9a block 45µM (no result: PLK1 PBD block, HP1b binding inh, VDR inh, JMJD2A Tudor inh)
CCOc1ccc(-c2nc(S(=O)(=O)c3ccccc3)c(N3CCOCC3)o2)cc1	G9a block 50.1µM
O=C(CSc1cccc[n+]1[O-])Nc1ccc2c(c1)OCO2	G9a block 50.1µM
CCOC(=O)C1=C(COC(=O)c2ccc(Br)o2)NC(=O)NC1C (stereo not drawn)	none
O=C1Nc2ccccc2S/C1=C/NCc1ccccc1Cl	BAZ2B inh inconclusive, G9a block 32µM, JMJD2A Tudor inh 50µM
CCn1c(SCc2ccc(Cl)c(Cl)c2)nnc1C(C)NC(=O)c1ccc(OC)cc1 (stereo not drawn)	BAZ2B inh inconclusive
CCC1CCc2c(sc(NC(=O)CSc3nc(-c4ccco4)cc(C(F)(F)F)n3)c2C#N)C1 (stereo not drawn)	PLK1 PBD block 24µM
Cc1ccccc1NC(=O)CSc1nc(N2CCCCC2)nc(N2CCCCC2)n1	none
COc1ccccc1CNC(=O)Nc1ccc2c(c1)N(C)C(=O)c1ccccc1S2	HP1b binding inh inconclusive, BAZ2B inh inconclusive (no result: PLK1 PBD block)
Cc1ccccc1-c1cc(C(=O)Nc2sc(C(=O)OC(C)C)c(C)c2C#N)c2ccccc2n1	PLK1 PBD block 11µM, HP1b binding inh inconclusive, G9a block 45µM, VDR inh inconclusive, JMJD2A Tudor inh 56µM
CCN1N=C(C)C=C(c2ccccc2)n2c1nc1ccccc12	G9a block 79.4µM
O=C(COC(=O)Cc1ccccc1[N+](=O)[O-])NNC(=O)c1ccc([N+](=O)[O-])cc1	none
Fc1ccc(N2CCN(c3nc4ccccc4c4nc(-c5cccnc5)nn34)CC2)cc1	none (no result: PLK1 PBD block)
O=C(Nc1ccccc1C(F)(F)F)c1ncn[nH]1	BAZ2B inh 14µM, JMJD2A Tudor inh 7.9µM (no result: G9a block)
CCCC(=O)c1ccc(N2CCC(C)CC2)c(F)c1	PLK1 PBD block 23.8µM
COc1ccc(-n2c(=O)c(C)nc3cnc(Oc4cccc(Cl)c4)nc32)cc1	none (no result: PLK1 PBD block, HP1b binding inh, BAZ2B inh, JMJD2A Tudor inh)
COC(=O)c1sc2cccc(F)c2c1S(=O)(=O)Nc1ccc(N(C)C)cc1	BAZ2B inh inconclusive, G9a block 11µM, JMJD2A Tudor inh inconclusive (no result: PLK1 PBD block)
Cc1ccc(NC(=O)COC(=O)c2cc(C)nc3ccccc23)c([N+](=O)[O-])c1	none
O=C(CSc1ccccn1)Nc1ccc(N2CCOCC2)cc1	PLK1 PBD block inconclusive, G9a block 32µM, JMJD2A Tudor inh inconclusive
Cc1ccc(N(CCC#N)C(=O)COC(=O)C2CCN(S(=O)(=O)c3ccc(C)c(C)c3)CC2)cc1	G9a block 44.7µM
CC(=O)c1cccc(N=c2scc(-c3ccc(S(=O)(=O)N4CCOCC4)cc3)n2CCO)c1	PLK1 PBD block inconclusive, HP1b binding inh inconclusive, BAZ2B inh inconclusive, G9a block 45µM
O=C(CNC(=O)c1ccc2c(c1)OCO2)N/N=C/c1cc(Br)ccc1O	G9a block 79.4µM, JMJD2A Tudor inh inconclusive
COc1cc(C(=O)Nc2cccc(S(=O)(=O)N3CCCC3)c2)cc(OC)c1C	G9a block 32µM
COC(=O)c1c(NC(=O)Cn2cnc([N+](=O)[O-])n2)sc2c1CCC(C)C2 (stereo not drawn)	PLK1 PBD block 19µM, HP1b binding inh inconclusive, G9a block 8.9µM, VDR inh inconclusive, JMJD2A Tudor inh inconclusive
CCOC(=O)CCC(NC(=O)CCC(=O)NC(CCC(=O)OCC)C(=O)OCC)C(=O)OCC (stereo not drawn)	none
CCC(c1n[nH]c(=S)n1-c1ccccc1)N(C)C (stereo not drawn)	G9a block 8.9µM, JMJD2A Tudor inh 32µM
CC(=O)N1c2ccc(S(=O)(=O)N3CCCCC3)cc2CC1C(=O)NCc1cccc(Cl)c1 (stereo not drawn)	G9a block inconclusive
COc1cc(OC)cc(C(=O)Nc2cc(NC(=O)c3ccco3)ccc2OC)c1	none
O=c1c2oc3ccccc3c2ncn1Cc1ccc(F)cc1	none
Nc1cc2c(cc1[N+](=O)[O-])OCO2	BAZ2B inh 56µM, G9a block 50µM, JMJD2A Tudor inh inconclusive
Cc1nnc(C)n1/N=C/c1cc(Br)ccc1O	G9a block 10µM, JMJD2A Tudor inh 28µM
COc1cc(/C=C2\SC(c3ccc(C)cc3)=NC2=O)ccc1O	HP1b binding inh inconclusive, BAZ2B inh 22µM, G9a block 11µM, VDR inh inconclusive, JMJD2A Tudor inh 28µM
O=C(N/N=C/c1ccc(-c2ccc(Cl)c(C(=O)O)c2)o1)c1cc2c(ccc3ccccc32)o1	PLK1 PBD block inconclusive, HP1b binding inh inconclusive, BAZ2B inh 28µM (no result: G9a block)
CC1CCCC(C)N1CCCNC(=O)c1nn(C)c2c1CSc1ccccc1-2 (stereo not drawn)	PLK1 PBD block inconclusive
Cc1[nH]nc2c1C(c1ccc(F)cc1)C(C#N)=C(N)O2 (stereo not drawn)	none (no result: BAZ2B inh)
Cc1ccc(NC(=O)CN2C(=O)N/C(=C/c3ccc(C)s3)C2=O)cc1	G9a block inconclusive
Cn1c(C(=O)NCCN2CCN(Cc3ccccc3)CC2)cc2c(=O)n(C)c3ccccc3c21	PLK1 PBD block inconclusive
Brc1cccc(OCCN2CCCCC2)c1	HP1b binding inh inconclusive, BAZ2B inh inconclusive, G9a block 7.08µM, JMJD2A Tudor inh 20µM
Cc1cccc(-c2nnc(SCC#N)n2C)c1	PLK1 PBD block 27µM (no result: G9a block)
Nc1ncc(-c2ccccc2)n1CC1CCCO1 (stereo not drawn)	PLK1 PBD block inconclusive, BAZ2B inh 20µM, JMJD2A Tudor inh inconclusive
Cn1cccc1Cc1nnc(SCC(=O)NCC2CCCO2)n1C (stereo not drawn)	PLK1 PBD block 23.8µM, HP1b binding inh inconclusive
COc1cc(NC(=O)C(OC(=O)CNC(=O)c2ccccc2)c2ccccc2)c(OC)cc1Cl (stereo not drawn)	none (no result: PLK1 PBD block, HP1b binding inh, BAZ2B inh, G9a block, VDR inh)
CCOc1cc(OCC)cc(C(=O)N2CCC[C@H]2C(=O)N2CCC[C@H]2C(=O)N(C)Cc2ccccc2)c1	none (no result: HP1b binding inh, BAZ2B inh, G9a block, VDR inh, JMJD2A Tudor inh)
Cc1ccc(NC(=O)CSc2nnc(-c3cccnc3)n2CCN2CCCCC2)cc1	HP1b binding inh inconclusive
